TGFb SMAD3 inh: blocks TGF-b signaling; AID 588855; 410,000 compounds, 1.2% hits; Potency, µM (top dose mostly 46.1 µM), without a hit: at the top dose activity, negative = inhibition, hits mostly inhibitors; HepG2 CAGA-GFP TGF-b/SMAD3 reporter, GFP fluorescence, 18 h; TGF-beta stimulated, 500 pg/mL final; also: % is scaled to controls: 0 for no effect and ±100 for the full control effect; nearly all actives have a fitted effect of over 65% in size
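Cell-based qHTS in HEPG2 carrying a CAGA-GFP Smad reporter; compounds added before 500 pg/mL final TGF-beta, 18 h incubation at 37 degrees C, GFP fluorescence quantified per cell by imaging cytometry.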
HepG2 tox: counter-screen for TGF-b inhibitors: cytotoxicity in HepG2 cells | 410,000 compounds, 0.76% hits | HepG2 CAGA-GFP viability, ATP luminescence, 18 h | Potency, µM (series often up to 46.1 µM), inactives show top-dose activity change, negative = cytotoxicity, hits mostly cytotoxic
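CellTiter-Glo luminescence gave cytotoxicity after 18 hours at 37 degrees C. The cells were HepG2 CAGA-GFP in 1% FBS DMEM, stimulated with 500 pg/mL TGF-beta after compound addition. %Activity was normalised to no-cell wells (complete cell-killing) and DMSO (no toxicity), and curves were fitted and classified.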
ATXN2 expr inh: ATXN2 expression inhibition; AID 1745845; HEK-293 ATXN2-luciferase reporter, luminescence, 24 h; 360,000 compounds, 0.72% hits; Potency, µM (doses to about 57 µM), for the others: at the highest dose activity change, negative = inhibition, usual class: inhibitors; also: % is scaled to controls: 0 for no effect and ±100 for the full control effect; nearly all actives have a fitted effect of over 55% in size
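ATXN2-luciferase reporter cells (luciferase flanked by upstream and downstream ATXN2 gene portions) were treated 24 h at 37 °C with compounds at up to 57 uM. SteadyGlo luminescence gave expression; GF-AFC fluorescence gave viability.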
ALOX12 inh: inhibitors of human 12S-lipoxygenase ALOX12 | Potency, µM (titrated, usually from 108 µM), for the others: at the top dose activity change, negative = inhibition, actives largely listed as inhibitors | 580,000 compounds, 1.1% hits | purified 12hLO, xylenol orange hydroperoxide absorbance; also: % is scaled to controls: 0 for no effect and ±100 for the full control effect
Target sequence (P18054 whole entry, looked up): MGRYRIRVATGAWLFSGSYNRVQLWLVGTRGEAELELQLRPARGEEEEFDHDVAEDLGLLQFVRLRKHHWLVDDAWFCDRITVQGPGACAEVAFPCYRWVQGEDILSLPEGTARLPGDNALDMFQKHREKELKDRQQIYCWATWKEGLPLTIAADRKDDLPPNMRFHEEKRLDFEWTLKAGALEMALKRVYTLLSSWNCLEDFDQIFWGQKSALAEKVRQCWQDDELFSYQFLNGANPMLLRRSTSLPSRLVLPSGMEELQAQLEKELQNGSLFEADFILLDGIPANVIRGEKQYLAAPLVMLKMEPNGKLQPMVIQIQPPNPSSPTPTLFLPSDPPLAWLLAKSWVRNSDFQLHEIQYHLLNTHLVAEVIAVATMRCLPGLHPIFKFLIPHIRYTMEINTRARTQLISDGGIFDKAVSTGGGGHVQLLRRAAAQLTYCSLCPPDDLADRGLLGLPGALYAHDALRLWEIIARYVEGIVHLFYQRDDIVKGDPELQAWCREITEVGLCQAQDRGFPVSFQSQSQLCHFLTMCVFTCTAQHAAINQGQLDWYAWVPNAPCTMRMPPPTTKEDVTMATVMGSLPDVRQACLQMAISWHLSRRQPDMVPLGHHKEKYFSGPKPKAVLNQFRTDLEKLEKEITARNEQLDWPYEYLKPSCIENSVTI
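Purified human 12hLO at 150 nM in 25 mM Hepes, 0.01% Triton X-100, pH 7.0, preincubated 15 min at room temperature with compound. Reaction started with 40 uM arachidonic acid, 30 min at room temperature. Hydroperoxide measured by Fe-xylenol orange, 573/405 nm absorbance ratio.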
ATXN viability: reduces viability in counter-screen for ATXN expression inhibitors | AID 651635 | Potency, µM (highest dose often 56.7 µM), hits mostly cytotoxic | S2 cells (HEK-293 line with an ATXN2-luciferase reporter) viability, CellTiter-Fluor protease fluorescence, 24 h | 400,000 compounds, 0.49% hits; also: nearly all actives have a fitted effect of over 40% in size
Active calls of the source: *; i = inactive; ? = inconclusive; nt = not tested or not shown; [ ] = another dose, or the depositor's remark. This is a sample that favours compounds with a hit; in the whole collection about 2.7% have one here. Calls follow the shape of the dose curve; as a rule, active = well fitted curve in the direction sought with a large enough effect; inconclusive = small, poorly fitted or top-dose-only effect, or another doubt; inactive = no such curve, though single readings can be large; an effect the other way counts as inactive or inconclusive. Potency is read from the fitted curve at half-maximal effect.

SMILES	TGFb SMAD3 inh	HepG2 tox	ATXN2 expr inh	ALOX12 inh	ATXN viability
CSCc1nc(CNc2nc(C3CCCC3)nc3c2cnn3C)cs1	nt	nt	nt	19%	nt
CN(Cc1ccc(Br)cc1)CC(O)COc1cccc(Br)c1 (configuration not stated)	?	-31%	-28%	0.89µM*	i
Cc1ccc(S(=O)(=O)N2CCN(Cc3ccccc3C(F)(F)F)CC2)cc1	-28%	-23%	0%	1.1µM*	i
CC(=O)NC1(C)CCN(Cc2ccccc2-c2ccccc2Oc2ccccc2)C1 (configuration not stated)	nt	nt	nt	35µM*	nt
CCN1C(=C(C#N)C#N)C=Cc2cc(C)ccc21	-6%	-3%	1%	10%	?
O=C(COC(=O)c1cc(-c2ccco2)nc2ccccc12)NCc1ccccc1	11%	-31%	-15%	10µM*	i
COc1ccc(C(=O)NC(=S)NNC(=O)c2ccncc2)cc1Br	4%	-5%	?	?	?
Cc1ccc(OC(=O)c2oc3ccc(F)cc3c2C)c(C)c1	-5%	6%	?	-5%	18µM*
Cc1ccc(C)c(Sc2ccc(NC(=O)c3ccc(C)c(C)c3)cc2)c1	nt	nt	nt	7%	nt
O=C(NNC(=O)c1ccc(Oc2cc(Cl)cc(Cl)c2)o1)c1ccccc1	20µM*	-84%	nt	78%	?
Cc1c(-c2nc3ccccc3[nH]2)c(NC(=O)CC(C)C)n(CC2CCCO2)c1C (configuration not stated)	nt	nt	nt	3%	nt
COc1ccc(C(=O)Nc2ccc3nc4c(c(Nc5ccccc5OC)c3c2)CCCC4)c(OC)c1	-22%	-19%	-4%	-18%	?
CCc1ccc(C(=O)N2CCN(c3cc(Cl)ccc3C)CC2)s1	nt	nt	nt	-14%	nt
CCN1CCN(C(=O)Cn2ncc3c4ccccc4n(Cc4c(C)cc(C)cc4C)c3c2=O)CC1	16µM*	-96%	nt	-20%	nt
Cc1noc(CSc2nnc(Nc3ccc(C(C)C)cc3)s2)n1	nt	nt	nt	9%	nt
CC1CCCN(c2ccc(C(=O)O)cc2NS(=O)(=O)c2ccc(Br)s2)C1 (configuration not stated)	nt	nt	nt	5.6µM*	nt
CS(=O)(=O)c1ncc(Cl)c(C(=O)Nc2ccc3ccccc3c2)n1	5µM*	5.6µM*	?	-2%	20µM*
C/C(=N\NC(=O)c1c[nH]c2ccccc12)c1ccccn1	18%	-25%	?	9%	nt
COc1ccc(C(CCN2CCOCC2)c2c(O)cc(OC)cc2OC)cc1 (configuration not stated)	?	-26%	8%	0%	i
CCS(=O)(=O)c1cc([N+](=O)[O-])c(Sc2ccccc2NC(C)=O)s1	-13%	-16%	11%	14µM*	i
O=C(Cn1nnc(-c2ccc(CN3CCOCC3)cc2)n1)Nc1nc(-c2ccccc2)cs1	13µM*	-44%	-10%	-21%	i
Cc1ccc(-c2nc(N)s[n+]2-c2ccccc2)cc1	7%	-3%	48%	?	i
O=C(Oc1cccc2cccnc12)c1ccc(Br)o1	6%	0%	-34%	0%	i
COc1cccc(-c2nc(CS(=O)CC(=O)N3CCN(c4cccc(C(F)(F)F)c4)CC3)c(C)o2)c1 (configuration not stated)	16µM*	-38%	nt	-29%	nt
O=C1CCCC2=C1C(c1ccco1)c1c(ncn3nc(-c4ccco4)nc13)O2 (configuration not stated)	nt	nt	nt	6%	nt
SMILES	TGFb SMAD3 inh	HepG2 tox	ATXN2 expr inh	ALOX12 inh	ATXN viability
Cc1ccc(C(=O)NC(=S)Nc2ccccc2C(F)(F)F)cc1	-9%	-8%	4%	7.9µM*	i
Cc1noc(C)c1S(=O)(=O)N1CCCC(CCc2ccc(F)c(F)c2)C1 (configuration not stated)	nt	nt	nt	4%	nt
CCCC1=[N+](CC)CCn2c(C)ccc21	-8%	4%	7%	20µM*	i
Cc1cc(N2CCN(C)CC2)ccc1NC(=O)c1ccc(-c2ccc(Cl)cc2)o1	?	11µM*	?	-23%	i
COc1ccc(NS(=O)(=O)c2cccc(C(=O)N3CCc4sccc4C3)c2)cc1	nt	nt	nt	-38%	nt
Cc1[nH]n(-c2ccc([N+](=O)[O-])cc2)c(=O)c1/C=N/N1CCOCC1	2%	1.4µM*	-8%	-22%	i
COC(=O)c1cc(-c2cnn(C)c2C)nc2ccccc12	nt	nt	nt	-17%	nt
CCOc1ccc(-n2ccnc2)nn1	4%	-19%	3%	1%	i
O=C(/C=C/c1ccccc1)CC(O)(c1ccccc1)C(F)(F)C(F)F (configuration not stated)	13µM*	-84%	?	6%	?
O=C1C2C3C=CC(CO)(O3)C2C(=O)N1c1ccccc1-c1ccccc1 (configuration not stated)	13µM*	13µM*	?	nt	?
Cc1ccc(-c2nc(-c3ccccn3)no2)cc1Cl	-2%	11µM*	10µM*	7%	i
Cc1ccc(CNC(=O)CCC(=O)N2CCSc3ccccc32)cc1	?	-17%	nt	1%	nt
O=C(NC(NC(=S)Nc1cccc(C(=O)O)c1)C(Cl)(Cl)Cl)OCc1ccccc1 (configuration not stated)	-20%	-19%	-5%	0%	i
Cc1ccc2nc(-c3ccco3)c(Cc3cccc(F)c3)n2c1	?	3%	5%	?	?
N#Cc1ccc2c(=O)n(-c3ccccc3)sc2c1	-34%	-57%	-35%	0.45µM*	10µM*
CCN1C(Nc2ccccc2)=NC[C@@H]1Cc1ccccc1	?	2%	0%	16%	i
N#Cc1ccccc1CSc1ncc(C(F)(F)F)cc1Cl	nt	nt	nt	7%	nt
CC(C)c1cc(=O)oc2cc(OCC(=O)Nc3ccc(C(N)=O)cc3)ccc12	nt	nt	nt	0%	nt
COc1cc(OC)c(NC(=O)NCc2cccn2Cc2ccccc2)cc1Cl	8.9µM*	0%	?	-13%	?

From PubChem
